High-throughput results from PubChem BioAssay.
Compounds with a hit are over-represented: about 17% of the library has one in this group of screens.
HT1080-NT tox – kills 2HG-producing HT-1080-NT fibrosarcoma cells. Potency, µM (series often up to 46.1 µM), usual class: cytotoxic. 1.6% of 360,000 active. HT-1080-NT fibrosarcoma viability, CellTiter-Glo ATP luminescence, 48 h. AID 686970;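 further: NT is the 2HG producing partner of a matched IDH1 knockdown line; nearly all actives have a fitted effect of over 55% in size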
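Toxicity toward the 2HG-producing NT line was scored as %Activity, normalised to DMSO and no-cell wells, from CellTiter-Glo luminescence after 48 hours' treatment.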
HT1080 IDH1KD tx – HT-1080 IDH1 knockdown cell toxicity (counter line); HT-1080 IDH1 knockdown viability, ATP luminescence, 48 h; Potency, µM (top dose mostly 46.1 µM), hits mostly cytotoxic; 2% of 360,000 active
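Viability of IDH1-knockdown HT-1080 fibrosarcoma cells was assessed by CellTiter-Glo after 48 h at 37 °C with titrated compound; concentration-effect curves were classified by fit quality and response size.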
TDP1 cell noCPT – qHTS for Inhibitors of human tyrosyl-DNA phosphodiesterase 1 (TDP1): qHTS in cells in absence of CPT. DT40 Tdp1-/- hTDP1 cells, no CPT, ATP luminescence, 48 h. Potency, µM (top dose mostly 46.2 µM), actives largely listed as inhibitors. 15% of 420,000 active. AID 686978, 2013; further: nearly all actives have a fitted effect of over 55% in size
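Chicken DT40 Tdp1-/- cells complemented with human TDP1, screened without camptothecin (DMSO vehicle only), 400 cells/well. Compounds pin-transferred, cells incubated at 37 °C for at least 48 hr. Growth read as ATP-dependent luminescence (CellTiter-Glo, 30 min at RT).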
HepG2 tox – counter-screen for TGF-b inhibitors: cytotoxicity in HepG2 cells. HepG2 CAGA-GFP viability, ATP luminescence, 18 h. Potency, µM (top dose mostly 46.1 µM), hits mostly cytotoxic. 0.76% of 410,000 active. AID 588856
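HepG2 CAGA-GFP cells (1000/well, DMEM with 1% FBS) received compound, then TGF-beta at 500 pg/mL final, and were incubated 18 hours at 37 degrees C. Viability was read by CellTiter-Glo luminescence. Media-only wells were set as complete cell-killing and DMSO as no toxicity.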
TGFb SMAD3 inh – TGF-b pathway inhibition; HepG2 CAGA-GFP TGF-b/SMAD3 reporter, GFP fluorescence, 18 h; TGF-beta stimulated, 500 pg/mL final; Potency, µM (doses to about 46.1 µM), usual class: inhibitors; AID 588855; 1.2% of 410,000 active; further: nearly all actives have a fitted effect of over 65% in size
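GFP signal (ex488/em500-530) from TGF-beta-stimulated HEPG2 CAGA-GFP cells, 500 pg/mL final, 18 h at 37 degrees C in DMEM plus 1% FBS, normalized to unstimulated and DMSO-stimulated controls.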
DT40 TDP1 CPT – DT40-hTDP1 cell growth loss with CPT; chicken DT40 Tdp1-/-;hTDP1 cells + 20 nM CPT, ATP luminescence, 48 h; Potency, µM (highest dose often 46.2 µM), actives largely listed as inhibitors; 12% of 420,000 active; AID 686979; further: nearly all actives have a fitted effect of over 55% in size
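Chicken DT40 Tdp1-/- cells stably complemented with human TDP1 were seeded at 400 cells/well in medium containing 20 nM camptothecin, exposed to pin-transferred compounds, and grown at 37 °C for at least 48 hr. Viability was read as ATP luminescence.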
Hits are given with their value; – = inactive; ? = inconclusive; · = no result given; [ ] = dose if it differs, or a comment. The call rests on the fitted dose curve; in most records, active means well fitted curve in the direction sought with a large enough effect; inconclusive means small, poorly fitted or top-dose-only effect, or another doubt; inactive means no such curve, though single readings can be large; an effect the other way counts as inactive or inconclusive.

SMILES | HT1080-NT tox | HT1080 IDH1KD tx | TDP1 cell noCPT | HepG2 tox | TGFb SMAD3 inh | DT40 TDP1 CPT
O=C(c1ccc(OC2CCN(C/C=C/c3ccc(F)cc3)CC2)cc1)N1CCCC1 | – | ? | ? | – | – | 25.9µM
O=C(c1cccc(Cl)c1)n1nc(-c2ccco2)nc1NCc1cccs1 | · | · | – | – | – | –
CCn1c(=O)c([N+](=O)[O-])c(N2CCSCC2)c2ccccc21 | – | – | 23µM | – | – | ?
Clc1ccc2c(NCc3ccco3)ncnc2c1 | – | – | 13µM | – | – | 14.6µM
COc1cc(N(C)C)ccc1[C@]1(O)C(=O)N(C)c2ccc(Br)cc21 | – | – | ? | · | · | –
Cc1ccc(F)cc1-c1cc2nc(NCCCN(C)C)n(C)c(=O)c2s1 | 21µM | 15µM | 16µM | – | ? | 23µM
COc1ccc2c(c1)c1ncn(CCN3CCCC3)c(=O)c1n2C | – | – | – | – | – | –
CCCn1c(=O)c2sccc2n2c(CCCC(=O)N3CCN(c4cccc(C)c4C)CC3)nnc12 | · | · | 18µM | – | ? | 21µM
CCc1ccccc1NC(=O)c1nnn(CC(=O)Nc2cccc(C)c2)c1N | – | – | – | – | – | –
O=C(Cc1cccs1)NNC(=S)NC(=O)c1ccccc1 | – | – | 15µM | – | – | ?
COc1cn(-c2ccccc2)nc1C(=O)OCC(=O)Nc1ccc(C)c(C)c1 | – | – | – | – | – | –
CCO[C@@H]1OC(C(=O)N2CCN(Cc3ccccc3)CC2)=C[C@H](C)[C@H]1CCCO | – | – | – | – | – | –
CSc1nc(N)nc(SCCS(=O)(=O)c2ccc(Cl)cc2)c1C#N | ? | 11µM | 26µM | – | ? | 21µM
COc1ccc(CN2C(=O)N(c3cccc(C)c3)C(=O)C2CC(=O)Nc2ccc(F)cc2)cc1OC (stereo unspecified) | · | · | ? | – | – | –
COC(=O)[C@@]12C[C@@H](CC(=O)N3CCC(c4ccccc4)CC3)C(=O)N(Cc3ccc4c(c3)OCO4)C1=CCC(C)(C)C2 | – | – | ? | · | · | ?
O=C(NCc1cccnc1)NC1(C(F)(F)F)Oc2ccc(Cl)cc2O1 (stereo unspecified) | – | ? | 11.6µM | – | ? | 10.3µM
COc1ccc(OCc2nc3ccccc3n2Cc2ccc(C(C)(C)C)cc2)cc1 | · | · | ? | – | 16µM | ?
COc1cc(OC)c(NC(=O)c2ccc3c(SCC(=O)O)c4c(nc3c2)CCCC4)cc1Cl | – | – | – | – | – | –
Cc1ccc(CNC(=O)CCS(=O)(=O)c2ccc3c(c2)CC(C)N3C(=O)C2CC2)cc1 (stereo unspecified) | – | – | 5.8µM | – | ? | 7.3µM
CCc1ccccc1NC(=O)c1ccc(CN2CCC(Cc3ccccc3)CC2)cc1 | 21µM | ? | ? | – | ? | ?
CC(Oc1ccc2cc(-c3ccccc3)c(=O)oc2c1)C(=O)NCC1CCC(C(=O)O)CC1 (stereo unspecified) | – | – | – | – | – | –
Cc1ccc(NC(=O)CN2C(=O)CCc3cc(S(=O)(=O)N4CCCCC4)ccc32)cc1C | · | · | 20.6µM | – | ? | ?
Nc1ccc(N2CCN(C(=O)c3ccco3)CC2)cc1 | – | – | 18.4µM | – | – | 15.8µM
COc1ccc(S(=O)(=O)N(CCc2ccccc2)CC(N)=O)cc1 | – | – | – | – | – | –
Nc1nc(NCc2ccccc2)nc(NCc2ccccc2)c1[N+](=O)[O-] | – | – | – | – | – | –
SMILES | HT1080-NT tox | HT1080 IDH1KD tx | TDP1 cell noCPT | HepG2 tox | TGFb SMAD3 inh | DT40 TDP1 CPT
NC(=O)c1ccc(C(F)(F)F)n(Cc2cccc(Cl)c2)c1=O | ? | ? | – | – | – | –
CCCCn1[nH]c(-c2ccccc2)cc1=O | – | – | 18µM | – | – | ?
O=C(c1cnn2c(C(F)(F)F)cc(-c3ccccc3)nc12)N1CCOCC1 | – | –[9.24 µM] | – | – | – | ?
c1cnc2nc3c4ccccc4c4ccccc4c3nc2c1 | – | – | 15µM | – | – | ?
COC(=O)[C@]12CCCCC=C1N(Cc1ccccc1)C(=O)[C@H](CC(=O)NCc1cccc3ccccc13)C2 | ? | ? | 18.4µM | · | · | ?
COc1ccc(C2=NCCc3cc(OC)c(OC)cc32)cc1 | – | – | 21µM | – | – | ?
CCC(C)(C)n1nnnc1C(c1cccc(C#N)c1)N1CCN(c2cccc(C)c2C)CC1 (stereo unspecified) | – | –[9.24 µM] | 16.4µM | – | – | ?
N#CC(C#N)=C1NC2(CCCCC2)Cc2ccccc21 | – | – | – | – | – | –
O=C(Cc1cccc(NC(=O)C2CCCN(C(=O)c3ccccc3)C2)c1)Nc1cccc(C(=O)N2CCCCC2)c1 (stereo unspecified) | – | – | – | – | – | –
CN(C)/C=C/C1=C([N+](=O)[O-])C(c2cccc([N+](=O)[O-])c2)NC(=O)N1 (stereo unspecified) | – | – | – | – | – | –
CCn1c(SCC(=O)N2CCC(C)CC2)nnc1-c1ccco1 | – | – | – | – | – | –
O=c1[nH]c2c(-c3nc(-c4ccc(Cl)cc4)cs3)c(O)cn2c2ccccc12 | · | · | 2.8µM | – | – | 4µM
COc1ccc(C)cc1S(=O)(=O)NCC(c1ccc(N(C)C)cc1)N1CCc2ccccc21 (stereo unspecified) | · | · | ? | – | – | ?
COC(=O)c1cccc(NC(=S)Nc2cccc(Cl)c2C)c1 | – | – | ? | – | – | ?
CCOc1ccc(N2C=Nc3ccc(OCC)cc3C2)cc1 | – | – | 18.4µM | – | ? | 20.6µM
CC(C)c1ccc(NC(=O)CN2C(=O)COc3ccc(S(=O)(=O)N4CCCCCC4)cc32)cc1 | · | · | 3.66µM | – | ? | 2.59µM
COc1ccc(S(=O)(=O)N2CC(=O)Nc3ccccc32)cc1 | – | – | – | – | – | –
Cc1cc2cc(C(c3nnnn3C3CCCC3)N(Cc3cccnc3)Cc3ccco3)c(=O)[nH]c2cc1C (stereo unspecified) | ? | 10µM | ? | – | ? | ?
CC1CC(C)CN(S(=O)(=O)c2ccc(C(=O)NCCCn3ccnc3)cc2)C1 (stereo unspecified) | ? | ? | ? | – | – | 29µM
CC(O)CNc1nc2c(c(=O)n(C)c(=O)n2C)n1Cc1cccc(Br)c1 (stereo unspecified) | – | – | 14.1µM | – | – | ?
O=C(N/N=C/c1ccccc1)c1cccc2ccccc12 | – | – | 1.3µM | – | – | ?
CCOc1ccc(NC(=O)CSc2nnc(-c3ccccc3Cl)n2Cc2ccco2)cc1 | ? | ? | 18µM | – | – | 21µM
Cc1ccccc1NC(=O)c1c(C)oc2ccc(O)c(CN3CCC(C)CC3)c12 | · | · | 23.1µM | – | ? | 16.4µM
Cc1nc2scc(C)n2c(=O)c1S(=O)(=O)Nc1ccc(N2CCN(S(C)(=O)=O)CC2)cc1 | – | – | 18.4µM | – | ? | 23.1µM
COc1cc(CN2CCC(CO)(Cc3cccc(C(F)(F)F)c3)CC2)ccc1F | – | – | 23µM | – | ? | 21µM
CCOC(=O)N1CCN(C(=O)c2ccc3c(=O)n(-c4cc(OC)ccc4OC)c(=S)[nH]c3c2)CC1 | – | – | – | – | – | –
Cc1ccc(C(C)C)c(OCC(=O)NN=C2CCCC2)c1 | – | – | ? | – | – | –
